Assay results from PubChem BioAssay AID588763 (NMMLSC, 2011).
Entries with a potency or affinity are not part of this list. Active and inactive are the calls of the source. No rule for the calls is given here.

Target: Beta-2 adrenergic receptor (Homo sapiens) (UniProt P07550)
Assay: beta2AR agonists driving receptor internalization, dose response, cell-based, FAP fluorogen, flow cytometry, cherry pick 1 (AID 588763)
Details: AM2.2-beta2AR cells, 90 min; series mostly up to 33 µM; activation (receptor internalization): at the top concentration

Sequence of Beta-2 adrenergic receptor (Homo sapiens) (P07550 whole entry, looked up): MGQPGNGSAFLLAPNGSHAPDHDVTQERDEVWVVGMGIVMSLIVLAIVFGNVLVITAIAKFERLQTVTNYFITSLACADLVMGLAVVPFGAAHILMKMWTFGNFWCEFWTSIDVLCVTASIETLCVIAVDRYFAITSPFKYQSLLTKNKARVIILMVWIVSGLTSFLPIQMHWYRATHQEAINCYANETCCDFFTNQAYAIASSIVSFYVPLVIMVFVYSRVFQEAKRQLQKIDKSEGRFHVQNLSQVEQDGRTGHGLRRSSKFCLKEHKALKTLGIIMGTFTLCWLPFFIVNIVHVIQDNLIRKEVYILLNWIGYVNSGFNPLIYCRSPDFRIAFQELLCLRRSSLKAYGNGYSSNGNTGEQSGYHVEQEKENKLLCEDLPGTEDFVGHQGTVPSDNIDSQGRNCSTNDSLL

Activation (receptor internalization), inactive:
CCOC(=O)C1CCN(C(=O)COC(=O)c2ccccc2C(=O)c2ccc(Cl)cc2)CC1 27.5%
Cc1ccc(-c2nnc(SCc3nc4ccccc4[nH]3)n2Cc2ccco2)cc1 -2.47%
c1ccc(-c2nnc(SCc3nc4ccccc4[nH]3)n2Cc2ccco2)cc1 -6.19%
Cc1ccccc1NC(=O)COc1ccc(S(=O)(=O)N2CCCC2)cc1C -0.639%
O=C(c1cc(COc2ccc(F)cc2Cl)on1)N1CC2C[C@@H]3CC1C[C@H](C2)C3 -19%
COc1ccc(C)cc1S(=O)(=O)N(C)CC(=O)N1CCN(c2ccccc2)CC1 -0.827%
O=C(COc1ccc(S(=O)(=O)N2CCOCC2)cc1)Nc1ccc(Br)cc1 -5.92%
COc1ccccc1C(=O)Nc1ccc2oc(-c3ccc(F)cc3)nc2c1 -9.56%
COc1ccc(Cl)cc1NC(=O)COc1ccc(S(=O)(=O)N2CCOCC2)cc1C 20.1%
CCCCn1c(=N)n(CC(=O)c2ccc(Br)s2)c2ccccc21 98.7%
Cc1ccc(S(=O)(=O)c2ccc([N+](=O)[O-])o2)cc1 -470%
Cc1ccccc1OCc1nc(-c2ccc(NC(=O)c3ccc4c(c3)OCO4)cc2)no1 2.95%
Cn1nnnc1Sc1ncnc2scc(-c3cc4ccccc4o3)c12 106%
COc1ccccc1N1CCN(C(=O)CN(C)S(=O)(=O)c2cc(C)ccc2OC)CC1 77.6%
O=C(COc1ccc(S(=O)(=O)N2CCOCC2)cc1)Nc1ccccc1F -2.76%
O=C(CSc1ccc(Cl)cc1)Nc1ccccc1N1CCN(C(=O)c2ccccc2)CC1 80.9%
O=C(NC1CCc2ccccc21)c1cc(COc2cncc(Cl)c2)on1 (configuration not stated) 3.55%
